Source: PubChem BioAssay (Tox21)
Several values for one entry are separate records, joined by “and”; a condition that tells them apart may be missing. Equal values may be shown once. Records with an inconclusive call do not appear. A call without a number means that no potency is given here. Activity calls are given as the source filed them. Calls come from the whole dose curve; as a rule, active = well fitted cell-killing curve with a large enough effect in the repeat runs; inconclusive = weak or mixed curves, or effect the other way; inactive = flat fitted curve, though single readings scatter.

Assay: qHTS assay to identify small molecule agonists of the estrogen receptor beta (ER-beta) signaling pathway - cell viability counter screen (AID 1259380); note: nearly all actives have a fitted effect of over 30% in size
Details: ER-beta-bla HEK293T viability, CellTiter-Glo luminescence, 16 h; series mostly up to 92.4 µM
From the text: National Center for Advancing Translational Sciences [NCATS]
NIH Chemical Genomics Center [NCGC]
U.S. Environmental Protection Agency [EPA]
National Institutes of Environmental Health Sciences [NIEHS]
National Toxicology Program [NTP]
U.S. Food and Drug Administration [FDA]
Estrogen receptor (ER), a nuclear hormone receptor, plays an important role in development, metabolic homeostasis and reproduction. Two subtypes of ER, ER-alpha and ER-beta, have similar expression patterns with some uniqueness in both types. Endocrine disrupting chemicals (EDCs) and their interactions with steroid hormone receptors like ER causes disruption of normal endocrine function. To identify the compounds that activate ER signaling, an ER beta-UAS-bla GripTite cell line (Life Technologies, Madison, WI, USA) containing a beta-lactamase reporter gene under the control of an UAS response element was used to screen Tox21 10K compound library. The cytotoxicity of the Tox21 compound library against the ER-beta-bla cell line was tested in parallel by measuring the cell viability using CellTiter-Glo assay in the same wells.
Tox21 Assay Protocol Summary:
ER-beta-UAS-bla HEK293T cells were dispensed at 2,000 cells/5 uL of assay medium containing 2% charcoal stripped FBS per well into black wall/clear-bottom 1536-well plates using a Multidrop Combi (ThermoFisher Scientific, Waltham, MA) dispenser. After the assay plates were incubated at a 37C and 5% CO2 for 6 hr, 23 nL of compounds dissolved in DMSO, positive controls or DMSO only was transferred to the assay plate by a Pintool station (Kalypsys, San Diego, CA). The plates were incubated at 37C and 5% CO2 for 16 hr. Then 1 uL of LiveBLAzerTM B/G FRET substrate was added using a BioRAPTR FRD (Flying Reagent Dispenser, Aurora Discovery, San Diego, CA) and then the plates were incubated at room temperature for 2 hours, and fluorescence intensity was measured by an Envision plate reader (PerkinElmer, Shelton, CT). For cell viability readout that measures cytotoxicity, 4 uL/well of CellTiter-Glo reagent was added into the assay plates using a FRD. After 30 min incubation at room temperature, the luminescence intensity in the plates was measured using a ViewLux (PerkinElmer) plate reader.
Potency is the fitted concentration of half-maximal effect.

Row | Structure (SMILES) | Potency
1 | CN(C)c1ccc(N)cc1 | 11.9 µM (active)
2 | Cc1cccc(Cc2cnc[nH]2)c1C | inactive
3 | CCC[CH2][Sn]([CH2]CCC)([CH2]CCC)[O][Sn]([CH2]CCC)([CH2]CCC)[CH2]CCC | 1.06 µM (active)
4 | O=c1c2ccccc2c(=O)c2c1cc(Cl)c1[nH]c3c([nH]c12)c(Cl)cc1c(=O)c2ccccc2c(=O)c13 | inactive
5 | Cc1cc2c3c(c1)C(c1ccccc1)=N[C@@H](NC(=O)c1ccncc1)C(=O)N3CC2 | inactive
6 | C#CC1(O)CCCCC1 | inactive
7 | CC[N+]1(CC)CCC(OC(=O)C(O)(c2ccccc2)c2ccccc2)C1 (stereo not given) | inactive
8 | CN=C=O | inactive
9 | O=C(CCCCl)c1ccc(F)cc1 | inactive
10 | CSSC | inactive
11 | CCCCN(CCCC)C(=S)[S-].CCCCN(CCCC)C(=S)[S-].[Ni+2] | inactive
12 | N#Cc1c[nH]cc1-c1cccc2c1OC(F)(F)O2 | 21.7 µM (active)
13 | O=NN(CCO)CCO | inactive
14 | N#Cc1ccc(N(CC(N)=O)CC(F)(F)F)cc1C(F)(F)F | inactive
15 | ClSC(Cl)(Cl)Cl | inactive
16 | CCOP(=S)(NC(C)C)Oc1ccccc1C(=O)OC(C)C (stereo not given) | 3.86 µM (active)
17 | N#Cc1sc2c(=O)c3ccccc3c(=O)c=2sc1C#N | 21.7 µM (active)
18 | COP(=S)(NC(C)C)Oc1ccc(C)cc1[N+](=O)[O-] (stereo not given) | inactive
19 | [O]=[Cr][O][Cr]=[O] | inactive
20 | c1ccc2c(c1)cc1ccc3cccc4ccc2c1c34 | inactive

Row | Structure (SMILES) | Potency
21 | Nc1ccccc1-c1ccccc1 | 48.3 µM (active)
22 | CC(=O)[O-].CC(=O)[O-].CC(=O)[O-].[Cr+3] | inactive
23 | BrCCCBr | inactive
24 | Cc1c([N+](=O)[O-])c(C)c([N+](=O)[O-])c(C(C)(C)C)c1[N+](=O)[O-] | 27.3 µM (active)
25 | C=CCOC(=O)c1ccccc1N | 30.8 µM (active)
26 | CC1CN1 (stereo not given) | inactive
27 | CCc1cccc(C)c1N(C(=O)CCl)[C@@H](C)COC | inactive
28 | CC(C)NCC(O)c1ccccc1Cl (stereo not given) | inactive
29 | C[C@]12C/C(=C/O)C(=O)C[C@@H]1CC[C@@H]1[C@@H]2CC[C@@]2(C)[C@H]1CC[C@]2(C)O | 49 µM (active) and 26.6 µM (active)
30 | CCOC(=O)Cc1ccccc1 | inactive
31 | N#Cc1c2ccccc2cc2ccccc12 | inactive
32 | C[N+]1(C)[C@@H]2CC[C@H]1CC(OC(=O)C(CO)c1ccccc1)C2 (stereo not given in full) | inactive
33 | O=S1OCC2C(CO1)C1(Cl)C(Cl)=C(Cl)C2(Cl)C1(Cl)Cl (stereo not given) | 48.5 µM (active)
34 | CC(=O)[O][Sn]([c]1ccccc1)([c]1ccccc1)[c]1ccccc1 | 0.137 µM (active)
35 | COc1ccc(Cc2nccc3cc(OC)c(OC)cc23)cc1OC | inactive
36 | CCCCc1ccccc1 | inactive
37 | Brc1cccc(-c2ccccc2)c1 | inactive
38 | CCOP(=S)(OCC)SC(CCl)N1C(=O)c2ccccc2C1=O (stereo not given) | inactive
39 | O=C(O)[C@H](O)[C@@H](O)C(=O)O | inactive
40 | COP(=O)(OC)Oc1ccc([N+](=O)[O-])cc1 | inactive
